Hits are enriched below; roughly 3.2% of the tested compounds scored in any of these assays.
NTR1 ag = agonists of human NTR1, primary screen, imaging, U2OS cells, beta-arrestin-GFP, high content. activation, % at 20 µM. actives 0.17% (n = 330,000). NTR1-U2OS beta-arrestin-GFP spot imaging, agonist mode;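 active means activation at or above 40% of the spot to cytoplasm intensity ratio, with at least 20 cells analyzed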;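 further: 0% = DMSO without peptide and 100% = 100 nM NTR1 peptide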
APOBEC3A inh = APOBEC3A ssDNA deaminase inhibitors, primary screen, selectivity assay for APOBEC3G inhibitor project, biochemical, FAM/TAMRA oligo cleavage fluorescence; actives 0.41% (n = 330,000); DNA dC->dU-editing enzyme APOBEC-3A (Homo sapiens), P31941; inhibition, % at 20 µM; recombinant A3A, FAM/TAMRA ssDNA deamination fluorescence;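 active means at least 40% inhibition at 20 µM here, with at most 30% in a related deaminase screen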;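 further: plate controls were A3A with DMSO for no effect and wells lacking A3A enzyme for full effect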
AHR act = AHR activators, primary screen, cell-based, luminescence, luciferase reporter, human | AHR-responsive luciferase reporter cells | activation, % at 5 µM | actives 2.5% (n = 320,000) | AID 2796, 2010; in the data active means activation above about 47%;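 further: 0% = vehicle wells and 100% = reference agonist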
Target sequence (P35869 whole entry, looked up): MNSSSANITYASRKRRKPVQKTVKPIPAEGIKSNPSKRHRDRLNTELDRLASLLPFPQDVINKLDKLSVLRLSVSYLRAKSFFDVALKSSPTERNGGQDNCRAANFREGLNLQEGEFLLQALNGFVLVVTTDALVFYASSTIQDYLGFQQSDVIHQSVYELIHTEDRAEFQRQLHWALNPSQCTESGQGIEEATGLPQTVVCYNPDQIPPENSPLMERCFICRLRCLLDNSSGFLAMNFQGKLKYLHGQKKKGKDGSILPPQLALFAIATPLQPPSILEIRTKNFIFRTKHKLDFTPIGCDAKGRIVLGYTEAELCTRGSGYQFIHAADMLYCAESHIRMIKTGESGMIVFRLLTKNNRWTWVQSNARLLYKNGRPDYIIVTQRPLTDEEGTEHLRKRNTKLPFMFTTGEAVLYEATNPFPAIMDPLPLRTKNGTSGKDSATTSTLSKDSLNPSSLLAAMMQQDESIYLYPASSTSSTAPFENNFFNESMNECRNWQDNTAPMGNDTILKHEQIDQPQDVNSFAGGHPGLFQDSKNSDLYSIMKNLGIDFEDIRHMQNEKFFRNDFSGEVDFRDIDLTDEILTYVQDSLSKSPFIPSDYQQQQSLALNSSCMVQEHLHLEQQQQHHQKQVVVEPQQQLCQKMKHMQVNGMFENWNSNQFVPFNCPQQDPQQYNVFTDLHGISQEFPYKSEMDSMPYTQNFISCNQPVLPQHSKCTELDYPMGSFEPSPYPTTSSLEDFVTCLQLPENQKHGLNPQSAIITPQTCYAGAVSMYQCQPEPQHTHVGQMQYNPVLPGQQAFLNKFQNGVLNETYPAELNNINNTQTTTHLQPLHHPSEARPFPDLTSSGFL
A3G deaminase = APOBEC3G DNA deaminase inhibitors, primary screen, biochemical, fluorescence, single-stranded DNA substrate, uHTS | recombinant A3G, ssDNA deamination FAM/TAMRA fluorescence | inhibition, % at 20 µM | actives 0.28% (n = 330,000);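 active means inhibition of at least 40% at 20 µM, with no more than 30% in the related APOBEC3A deaminase screen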;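 further: plate controls were DMSO wells with A3G for no effect and wells lacking A3G enzyme for full effect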
A3G conf = APOBEC3G deaminase inhibitor retest, confirmation, biochemical, fluorescence, single-stranded DNA substrate, single concentration; recombinant A3G ssDNA deaminase, UDG/FAM-TAMRA fluorescence; shares compounds with A3G deaminase; inhibition, % at 20 µM; actives 72% (n = 890);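 active means inhibition reaching a set limit in any replicate at 20 µM, the limit being 80% of the first screen's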
UDG A3G counter = E. coli UDG inhibitors, confirmation, counter-screen for APOBEC3G inhibitor project, biochemical, single concentration, fluorescence, FAM/TAMRA oligo. shares compounds with A3G deaminase. UDG counterscreen. inhibition, % at 20 µM. 710 tested, under 10 active. AID 504715, 2011;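 active means compounds giving 40% or more inhibition at 20 µM in any one of the three replicates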;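 further: plate controls were DMSO wells with UDG and oligo for no effect and DMSO wells lacking both for full effect; inhibitors lower the FAM signal released by uracil excision and alkaline cleavage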
* marks the source's active call; other numbers are inactive results; · = no result given.

SMILES | NTR1 ag | APOBEC3A inh | AHR act | A3G deaminase | A3G conf | UDG A3G counter
COC(=O)N/N=C/c1cc(Cl)c(OCc2ccc(F)cc2)c(OC)c1 | 3 | 1 | 10 | 0 | · | ·
Cc1cc(=S)[nH]c2c(C)cccc12 | -1 | -2 | 2 | 79* | -1 | -6
S=c1[nH]nc(-c2ccncc2)n1/N=C/C=C/c1ccco1 | 2 | 11 | 5 | 57* | 74* | 2
COc1cccc(/C=N/Nc2ncnc(N)c2[N+](=O)[O-])c1OC | -2 | -1 | 1 | -2 | · | ·
CCC(=O)n1nc(-c2ccc(Cl)cc2)nc1N | -2 | -1 | 3 | 46* | -9 | -4
CC(=O)N1CCN(C(=O)COC(=O)c2ccc(S(C)(=O)=O)cc2)CC1 | -1 | -2 | 1 | -4 | · | ·
CC1CCN(C(=O)COC(=O)C2CCN(S(=O)(=O)c3ccc4c(c3)OCCO4)CC2)CC1 | 0 | -2 | 1 | -10 | · | ·
Cc1c(O)cc2c(c1O)C(=O)CC(c1ccc(O)cc1)O2 (configuration not stated) | -3 | 29 | 23 | 56* | 69* | ·
S=c1[nH]nc(-c2ccccc2)n1C1C=CCCC1 (configuration not stated) | 0 | -1 | 4 | 42* | 79* | -2
Cc1ccc(/C(O)=C2\C(=O)C(=O)N(C)C2c2ccc(F)cc2)cc1 (configuration not stated) | 0 | -2 | · | 0 | · | ·
N#Cc1ccncc1Sc1ccc(Cl)cc1 | -1 | -2 | 3 | -5 | · | ·
O=C(NCC1CCCO1)c1ccc(N2CCCCC2)c([N+](=O)[O-])c1 (configuration not stated) | 0 | -2 | 0 | -6 | · | ·
CC(/C=N/n1c(-c2ccco2)n[nH]c1=S)=C\c1ccco1 | 0 | 17 | 2 | 62* | 58* | -3
COc1cccc(C(C(=O)NC2CCCC2)N(C(=O)c2ccco2)c2ccc(-n3cnnn3)c(C)c2)c1OC (configuration not stated) | 1 | 1 | 1 | -1 | · | ·
Cc1ccc(Cn2c(C(C)Nc3nc(-c4ccc(F)cc4)cs3)nc3cc(C(F)(F)F)ccc32)cc1 (configuration not stated) | 1 | -6 | 16 | -9 | · | ·
CC(=O)Nc1cccc(NC(=S)Nc2cccc3ccccc23)c1 | 3 | -7 | 28 | -4 | · | ·
CCc1cccc(C)c1NC(=O)Nc1ccc2c(c1)OCO2 | 3 | -2 | 27 | -6 | · | ·
Cc1sc(=NC(=O)c2ccco2)n(C)c1-c1ccccc1 | 5 | -3 | -3 | -6 | · | ·
CC(C)(C)c1nnc(NC(=O)c2ccc3c(c2)OCO3)s1 | 1 | 2 | 39 | 28 | · | ·
Cc1ccc(S(=O)(=O)NC(C)C(=O)NC(C)c2cccs2)cc1 (configuration not stated) | -2 | 5 | 0 | -7 | · | ·
CCOC(=O)c1c2c3c(cccc3[nH]c1=O)C(=O)c1ccccc1-2 | 8 | -3 | 23 | 53* | 1 | -2
Cc1cccc(N(C(=O)CNC(=O)c2cccs2)C(C(=O)NC2CCCC2)c2ccncc2)c1 (configuration not stated) | -1 | -4 | 4 | -12 | · | ·
Nc1c(-c2ccccc2)cnn1-c1ccccc1 | -2 | -2 | 0 | -4 | · | ·
O=C(O)CC(Sc1n[nH]c(=S)s1)C(=O)O (configuration not stated) | 1 | 1 | 4 | 44* | 60* | 3
Cn1c2ccsc2c2ncn(Cc3ccccc3F)c(=O)c21 | 1 | -1 | -3 | -4 | · | ·
SMILES | NTR1 ag | APOBEC3A inh | AHR act | A3G deaminase | A3G conf | UDG A3G counter
O=C(c1ccccc1)N1CCC(=O)N1c1ccccc1 | -1 | -2 | -1 | 40* | 4 | 6
O=C(Cn1c(=O)oc2ccccc21)Nc1n[nH]c(=S)s1 | 1 | -7 | 4 | 81* | 90* | -2
Fc1ccc(NC(=S)NCc2cccs2)cc1 | 0 | -2 | -3 | -3 | · | ·
CCC(Oc1ccccc1)C(=O)Nc1ccc(C)c(S(=O)(=O)N2CCOCC2)c1 (configuration not stated) | 1 | 2 | 0 | 81* | -1 | ·
Clc1ccccc1-c1nn2c(-c3ccncc3)nnc2s1 | -1 | 1 | -7 | 49* | 25* | -1
COc1ccc(NC(=O)CN2C(=O)/C(=C3\SC(=S)N(CCC(=O)O)C3=O)c3ccccc32)cc1 | 0 | -1 | -3 | 53* | 71* | 5
COc1cc(C(=O)Nc2ccc3c(c2)CCCN3C(=O)c2ccco2)c([N+](=O)[O-])cc1OC | 1 | 3 | 2 | -4 | · | ·
C=CCn1c(-c2cc(OC)cc(OC)c2)n[nH]c1=S | 0 | -3 | 14 | 43* | 82* | -2
CCN(CC)S(=O)(=O)c1ccc(N2CCCC2)c(NC(=O)c2nn(C)c(=O)c3ccccc23)c1 | 2 | -2 | 0 | -7 | · | ·
CCCOc1ccc(/C=C2/C(=O)ON=C2C)cc1OCC | 10 | -3 | 2 | -6 | · | ·
O=c1c2ccccc2sn1-c1cc(S(=O)(=O)N2CCOCC2)ccc1N1CCOCC1 | -1 | 0 | 7 | 77* | 77* | 2
CC(C)CC(=O)N[C@H](C(=O)N[C@H](C(=O)N[C@@H](CC(C)C)[C@@H](O)CC(=O)N[C@@H](C)C(=O)N[C@@H](CC(C)C)[C@@H](O)CC(=O)O)C(C)C)C(C)C | -1 | 6 | -3 | 75* | 16 | ·
S=c1[nH]nc(-c2ccco2)n1/N=C/c1ccc(Cl)c(Cl)c1 | 5 | -5 | 3 | 44* | -1 | -2
COc1cc(/C=N/n2c(-c3n[nH]c4c3CCC4)n[nH]c2=S)ccc1O | 0 | -2 | 11 | 47* | 58* | 2
COC(=O)C(C)Sc1n[nH]c(=S)s1 (configuration not stated) | 2 | -3 | 0 | 84* | 84* | 6
Cc1ccc(NC(=O)C2CCCN(S(=O)(=O)c3c(C)noc3C)C2)c(Br)c1 (configuration not stated) | 1 | -2 | 11 | -3 | · | ·
COc1ccc(OC)c(CNC(=O)CCc2cn(C)c3ccccc23)c1 | -1 | -4 | 13 | -5 | · | ·
Cc1ccc(NC(=O)C2COc3ccccc3O2)cc1 (configuration not stated) | 0 | -7 | 7 | -9 | · | ·
O=C(CCS(=O)(=O)c1ccc(F)cc1)Nc1nc(-c2ccncc2)cs1 | 0 | 4 | 4 | 61* | 53* | ·
Cc1[nH]c(=S)c(C#N)c(C)c1CCC#N | 1 | -5 | 5 | 65* | 90* | -5
CCn1c(-c2cccc(S(=O)(=O)N3CCCC3)c2)n[nH]c1=S | 2 | 1 | 0 | 51* | 27* | -2
CCOC(=O)c1ccc(N=C2SC(C(=O)NC)CC(=O)N2Cc2ccc(F)cc2)cc1 (configuration not stated) | 1 | -3 | -4 | 1 | · | ·
Oc1ccc(-c2cn3c(n2)SCC3)cc1O | 2 | 3 | 1 | 59* | 76* | -4
CC(C)OC(=O)c1ccc2nc3ccccc3nc2c1 | 0 | -1 | 8 | 64* | -2 | 2
